# Screening data (PubChem)
# HP1b chromo inh: HP1-beta chromodomain-methylated histone interaction inhibition; Potency, µM (series often up to 114 µM), for inactives: top-dose activity change, negative = inhibition, usual class: inhibitors; 0.56% of 390,000 active; AID 540317; P83916; AlphaScreen HP1-beta / biotin-H3K9me3 peptide binding; also: potency is read from the fitted curve at half-maximal effect; nearly all actives have a fitted effect of over 70% in size
#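 AlphaScreen: HP1-beta (50 nM) preformed 30 min with biotin-H3(1-18)K9me3 peptide (50 nM) in PBS pH 7.4, 0.01% Tween-20. Compound added for 30 min at RT, then streptavidin donor/nickel chelate acceptor beads (10 ug/mL) for 30 min.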
# BAZ2B inh: BAZ2B (human) inhibition. Q9UIF8. AlphaScreen BAZ2B-H3K14Ac peptide displacement. Potency, µM (series often up to 114 µM), for inactives: at the top dose activity change, negative = inhibition, hits mostly inhibitors. 4.4% of 360,000 active. AID 504333; also: potency is read from the fitted curve at half-maximal effect; % is scaled to controls: 0 for no effect and ±100 for the full control effect; nearly all actives have a fitted effect of over 60% in size
#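 AlphaScreen displacement: compounds (up to 110uM) incubated 30 min at room temperature with a preformed 50 nM BAZ2B/50 nM biotinylated H3K14Ac peptide complex in PBS pH 7.4 with Tween-20. Donor and acceptor beads at 10 ug/mL final added, 20 min light-protected before reading.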
# G9a inh: blocks human histone lysine methyltransferase G9a | Q96KQ7 | G9a H3K9 monomethylation, AlphaScreen, 2 h | Potency, µM (highest dose often 102 µM), for inactives: at the top dose activity, negative = inhibition, hits mostly inhibitors | 8.8% of 350,000 active | AID 504332; also: potency is read from the fitted curve at half-maximal effect; % is scaled to controls: 0 for no effect and ±100 for the full control effect; nearly all actives have a fitted effect of over 75% in size
#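 Methyltransferase reactions run at room temperature for 2 h (20 nM enzyme, 500 nM biotin-H3K9 peptide, 20 uM SAM) after a 15 min compound preincubation; product detected by AlphaScreen beads and anti-H3K9me1 antibody.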
# PI5P4Ka inh: PI5P4K alpha (human) kinase inhibition | P48426 | PI5P4Kalpha enzyme, ADP-Glo luminescence, 60 min; stronger effect = lower value | 1.2% of 330,000 active | max response, %; active = max response of -50% or lower; inconclusive = between -30% and -50%; inactive = -30% or higher; also: value at the top dose of about 77 µM; % is scaled to controls: 0 for no effect and ±100 for the full control effect
#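 Controls without substrate or without enzyme flank wells where PI5P4Kalpha converts substrate using 5 microM ATP (final). Incubation lasts 60 minutes at room temperature; ADP formed is read by ADP-Glo luminescence.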
# PLK1 PBD block: blocks phosphopeptide binding to human PLK1 polo-box domain; Potency, µM, for the others: max response, negative = inhibition, most hits filed as inhibitors; Plk1 PBD binding of FITC phosphopeptide, fluorescence polarization; 2.8% of 360,000 active; also: potency is read from the fitted curve at half-maximal effect; series mostly up to about 57 µM; % is scaled to controls: 0 for no effect and ±100 for the full control effect; nearly all actives have a fitted effect of over 65% in size
# JMJD2A Tudor inh: blocks the human JMJD2A Tudor domain | O75164 | AlphaScreen JMJD2A-Tudor / H3K4me3 peptide binding | Potency, µM (top dose mostly 114 µM), without a hit: at the top dose activity change, negative = inhibition, most hits filed as inhibitors | 4.4% of 390,000 active | AID 504339; also: potency is read from the fitted curve at half-maximal effect; % is scaled to controls: 0 for no effect and ±100 for the full control effect; nearly all actives have a fitted effect of over 50% in size
# * hit, by the source's call; ? = inconclusive; / = no result given; [ ] = another dose, or the depositor's remark. An excerpt weighted towards active compounds, which were near 12% of everything screened. Unless noted, calls follow the shape of the dose curve; as a rule, active = well fitted curve in the direction sought with a large enough effect; inconclusive = small, poorly fitted or top-dose-only effect, or another doubt; inactive = no such curve, though single readings can be large; an effect the other way counts as inactive or inconclusive.
SMILES,HP1b chromo inh,BAZ2B inh,G9a inh,PI5P4Ka inh,PLK1 PBD block,JMJD2A Tudor inh
COC(=O)[C@@]12C[C@@H](CC(=O)NCC3CCCCC3)C(=O)N(Cc3ccco3)C1=CCC(C)(C)C2,/,/,/,-2.9,-9.0%,/
CC(=O)N=c1sc(S(N)(=O)=O)nn1C,33.9%,-16.6%,12.6µM*,1.8,-12.7%,-7.2%
COc1cccc(/C=C2\SC(=S)N(C(Cc3ccccc3)C(=O)O)C2=O)c1 (stereo not drawn),40.9%,?,44.7µM*,0.9,33.6µM*,-34.3%
O=C(CCCCC(=O)NCc1cccs1)NCc1cccs1,34.5%,-4.1%,-2.3%,1.8,-4.1%,2.8%
Cc1oc2c(c1C(=O)Nc1ccc(OC(F)(F)F)cc1)C1=NCCN1C=N2,28.5%,-1.4%,12.8%[59 µM],/,/,-11.3%
CCOc1ccc(C(=O)CSc2nc3cc(C(=O)NC4CCCC4)ccc3c(=O)n2CC2CCCO2)cc1 (stereo not drawn),33.8%,1.6%,-1.3%[59 µM],/,/,3.6%
COC(=O)[C@@]1(Cc2ccc(F)cc2)[C@H]2c3cc(C(=O)N(C)C)n(CCc4ccc(OC)c(Br)c4)c3C[C@H]2CN1C(=O)c1ccccc1,1.3%,?,25.1µM*,-4.4,-10.9%,?
COCCCNC(=O)C[C@@H]1C[C@@]2(C(=O)OC)CC(C)(C)CC=C2N(Cc2ccccc2)C1=O,/,/,/,0.2,-10.2%,/
CC(=O)c1cccc(N=C2NC(=O)CS2)c1,16.8%,12.2%,15.8%[12.7 µM],-2.1,4.1%,-17.8%
Cc1cc2n(n1)C(c1ccccc1)CC(c1ccc(Br)cc1)=N2 (stereo not drawn),91.4%,24.1%,39.8µM*,5.2,?,22.9%
Cc1nnc(C)n1/N=C/c1cccn1C,-7.3%,-2.4%,-6.2%[59 µM],?,2.99µM*,-33.6%[11.4 µM]
Cc1ccc(S(=O)(=O)N2[C@@H](c3ccc(F)cc3)C(C(=O)O)=CC[C@H]2c2ccc(Cl)cc2)cc1,16.4%,4.6%,-1.7%[2.33 µM],-12.1,?,-18.3%
COc1cc2nc(C3CCC3)n(NC(=O)COc3ccccc3)c(=O)c2cc1OC,-21.6%,0.0%,?,/,26.7µM*,?
O=C(COC(=O)Cc1c(F)cccc1Cl)Nc1ccc2[nH]c(=O)[nH]c2c1,-8.4%,/,/,?,-16.8%,-23.4%
CC(OC(=O)c1cc(=O)c2ccccc2o1)C(=O)Nc1ccc(N(C)C)cc1 (stereo not drawn),15.7%,-1.9%,3.16µM*,-2.3,-9.6%,?
CCN(CC)C(=O)CSc1nnc(-c2ccccn2)n1-c1ccc(C)c(C)c1,49.6%,44.7µM*,-6.6%[59 µM],-1.6,0.9%,?
Cc1cccc(S(=O)(=O)NNC(=O)c2sc(C)nc2C)c1,5.6%,-22.2%,?,0.8,-0.5%,10µM*
COc1cccc(N2CCN(Cc3ncc(-c4ccccc4)o3)CC2)c1,-18.8%,-37.6%,?,-8.9,2.0%,-33.5%
COc1cccc2c(=O)c(C(=O)O)c[nH]c12,34.1%,?,22.4µM*,/,-4.2%,79.4µM*
Cc1ccc(CN(C)C(=O)c2cc(Br)c(Br)s2)o1,33.7%,3.1%,44.7µM*,-28.8,-20.7%,-10.7%
Cc1ccc[n+](-c2nc([O-])sc2/C=N/Nc2ccc([N+](=O)[O-])cc2)c1,4.2%,39.8µM*,11.2µM*,-13.3,-22.1%,-17.9%
CCOc1ccc(N=Cc2ccc(N(C)C)cc2)c(O)c1,/,/,/,-54.0*,?,/
CCC(C(=O)NC1CCCC1)N(C(=O)c1snc(C(N)=O)c1N)c1ccc(C)cc1C (stereo not drawn),63.2%,8.6%,16.9%,-7.8,-15.8%,-3.7%[57.1 µM]
COc1cc(/C=C(/C#N)c2nc(-c3cc4ccccc4oc3=O)cs2)ccc1O,25.8%,-1.4%,-33.4%[59 µM],/,/,-19.0%
CCOC(=O)c1cccc(NC(=O)CN2CCN(c3ccc(OC)cc3)CC2)c1,-24.4%,?,56.2µM*,-1.6,4.5%,?
SMILES,HP1b chromo inh,BAZ2B inh,G9a inh,PI5P4Ka inh,PLK1 PBD block,JMJD2A Tudor inh
Cc1ccc2cc(C3CC(c4ccco4)=NN3C(=O)CCC(=O)O)c(Cl)nc2c1 (stereo not drawn),?,-8.7%,?,-16.3,?,22.4µM*
CCOC(=O)N1CCC(N2C(=O)c3ccccc3C2Nc2ccc3c(c2)OCCO3)CC1 (stereo not drawn),-5.8%,?,50.1µM*,1.2,-9.8%,?
O=C(CN1CCN(C(=O)c2ccco2)CC1)Nc1cc(S(=O)(=O)N2CCCC2)ccc1Cl,/,/,/,5.0,-3.9%,/
CC1=C(C#N)C(C)C2=C(CC(C)(C)CC2=O)N1 (stereo not drawn),-2.2%,-19.6%,6.4%[59 µM],-2.8,29.9µM*,3.1%[11.4 µM]
CCN(c1ccccc1)S(=O)(=O)c1nnc(NC(=O)C(C)C)s1,11.6%,-1.2%,17.2%,-4.8,-4.9%,-0.7%
Cc1cc2nn(-c3ccccc3)nc2cc1NC(=O)Cc1ccc(Cl)cc1,29.0%,-20.2%,14.1µM*,/,/,-8.8%
CCc1noc(C)c1C(=O)N1CCCSC1=Nc1ccccc1Cl,22.9%,6.3%,-34.1%,4.8,-9.0%,-2.6%
O=C(COC(=O)c1ccc(NS(=O)(=O)c2cccs2)cc1)Nc1nc2c(F)c(F)c(F)cc2s1,-8.0%,?,-44.7%,-90.4*,-24.7%,-30.1%
CCOC(=O)C1=C(C)N=c2s/c(=C\c3cccc(OCC(=O)O)c3)c(=O)n2C1c1ccccc1OC (stereo not drawn),-13.6%,50.1µM*,39.8µM*,3.8,0.0%,?
NS(=O)(=O)c1cc2c(cc1Cl)NC(Cc1ccccc1)NS2(=O)=O (stereo not drawn),19.1%,2.3%,19.2%,1.0,-1.2%,-19.2%
COc1ccc(C(=O)NC2CC(C)(C)Cc3c2cnn3-c2ccccc2)cc1OC (stereo not drawn),26.5%,-23.7%,9.2%,-0.7,-7.1%,-22.0%
COc1cccc(/C=N/NC(=O)c2ccc(=O)[nH]n2)c1O,48.7%,50.1µM*,-4.2%,-2.6,4.2%,79.4µM*
COc1ccc(CCNC(=O)CSc2ccsc2[N+](=O)[O-])cc1OC,20.3%,-15.9%,-32.9%,-19.1,-11.1%,-24.1%
CCN1C(c2ccc(F)cc2)=CS/C1=C(\C#N)c1nnc2n1-c1ccccc1SC2,-15.8%,?,31.6µM*,/,-12.2%,?
Cc1cc(C)c(NC(=O)CN(C)S(=O)(=O)c2ccc3c(c2)n(C)c(=O)c(=O)n3C)c(C)c1,5.4%,-17.9%,-11.0%,2.0,?,?
CCN(CC)S(=O)(=O)c1cccc(N=Nc2sc(N)nc2C)c1,?,11.2µM*,39.8µM*,-8.1,-17.0%,35.5µM*
CCOC(=O)Cn1c(=O)oc2cc(S(=O)(=O)Nc3ccc(N(CC)CC)cc3C)ccc21,0.2%,?,39.8µM*,-1.8,-26.0%,?
CCN1CCN(S(=O)(=O)c2ccc(Cl)c(C(=O)N(C)Cc3ccc(C(C)(C)C)cc3)c2)CC1,6.8%,/,/,18.5,1.7%,?
COc1cccc(CNC(=S)Nc2ccc3c(c2)c(=O)n(C)n3C)c1,/,/,/,-3.9,-16.3%,/
CCN(CC)c1ccc(NC(=O)c2c(C)noc2C)cc1,15.4%,?,28.2µM*,0.1,-0.1%,-26.5%
Cc1ccc(S(=O)(=O)Nc2nc(C)c(C(=O)Nc3ccccc3)s2)cc1,28.7%,-26.8%,?,-0.5,-4.3%,-8.1%
Cc1ccc(C)c(SCC(=O)OCC(=O)c2ccco2)c1,?,50.1µM*,?,/,?,79.4µM*
